FUS yeast rescue – qHTS for Suppressors of FUS Proteinopathy: Primary screen using FUS-linked yeast assay | S. cerevisiae FUS-expressing, growth rescue, OD600, 24 h | Potency, µM (series often up to 76.6 µM), actives largely listed as activators | hit rate 0.24% among 390,000 | AID 1347120, 2019;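 also: plate controls were DMSO vehicle for no effect and reference control for full effect; nearly all actives have a fitted effect of over 55% in size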
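Yeast FUS proteinopathy model; galactose-induced FUS (2%), starting OD 0.005. Cpds in dilution series, 24hr, 30C, 99% humidity. Abs 600 nm growth. Pos ctrl CP55940 (top 92uM final); neg ctrl DMSO.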
TDP43 rescue – qHTS of TDP-43 Inhibitors | TDP-43 expressing yeast growth rescue, BacTiter-Glo, 24 h | Potency, µM (series often up to 46.1 µM), without a hit: top-dose growth rescue (activation), hits mostly activators | hit rate 1.8% among 410,000; also: % of control where 0% means no effect; nearly all actives have a fitted effect of over 50% in size
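Galactose-induced TDP-43 yeast, OD600=0.02, compound pinned; 24 hr, 30 deg C; BacTiter-Glo luminescence for growth. Inhibitors of TDP-43 toxicity read as activators.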
uPA generation – qHTS for Inhibitors of Cell Surface uPA Generation; hit rate 0.31% among 330,000; cell surface uPA generation assay, qHTS; Potency, µM (doses to about 38.3 µM), without a hit: at the top dose activity change, negative = inhibition, actives largely listed as inhibitors; active = well fitted inhibition curve with a large enough effect; inconclusive = small, poorly fitted or top-dose-only effect; inactive = no such curve, though single readings can be large or run the other way; tested in mouse RAW 264.7 cells; also: % is scaled to controls: 0 for no effect and ±100 for the full control effect; nearly all actives have a fitted effect of over 55% in size
aSyn rescue – qHTS of alpha-syn Inhibitors; Potency, µM (top dose mostly 46.1 µM), for inactives: top-dose growth rescue (activation), hits mostly activators; Yeast expressing alpha-synuclein, growth rescue, BacTiter-Glo, 24 h; hit rate 0.14% among 370,000; AID 652106, 2013; also: % of control where 0% means no effect; nearly all actives have a fitted effect of over 65% in size
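Readout is rescue of growth in alpha-synuclein-expressing yeast, so inhibitors of toxicity appear as activators. Growth after 24 hr at 30 deg C in galactose medium is quantified by luminescence.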
Abeta rescue – qHTS for compounds that reverse cellular toxicity of Amyloid beta (A-beta) peptide in yeast: Primary Screen. yeast expressing A-beta42, growth rescue, OD600, 48 h; response scale: 0% DMSO, 100% iron-clioquinol control. Potency, µM (titrated, usually from 46.1 µM), hits mostly activators. hit rate 0.063% among 410,000. AID 1347071, 2019; also: nearly all actives have a fitted effect of over 55% in size
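Growth rescue measured by 600 nm absorbance after 48 h yeast culture at 30 C with compound. Values normalized between DMSO and an equimolar ferric chloride plus clioquinol control.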
Chronic BCR inh – qHTS Assay to Find Inhibitors of Chronic Active B-Cell Receptor Signaling. Potency, µM (series often up to 46.1 µM), without a hit: at the highest dose activity change, negative = inhibition, usual class: inhibitors. ABC-DLBCL IkBa-CBG/CBR reporter, luminescence ratio, 4 h. hit rate 0.05% among 340,000; active = well fitted inhibition curve with a large enough effect in the signal ratio, with a control signal flat, not every such curve was filed as active; inconclusive = small, poorly fitted or top-dose-only effect, or effect the other way, or a change in a side signal; the % refers to the signal ratio;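 also: plate controls were basal doxycycline-induced cells for no effect and cells given 10 µM MG132 for full effect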
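Doxycycline induced both beetle luciferases in TMD8 lymphoma cells; IKK-driven degradation limits the IkappaBalpha-fused green signal, while red luminescence normalises for cell number and nonspecific effects. Compounds tested up to 46 uM, 4 hrs.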
* marks the source's active call; other numbers are inactive results; i = inactive; ? = inconclusive; / = not tested or not shown; [ ] = another dose, or the depositor's remark. A selection: hits, their analogues and other compounds. The true share with any hit is near 2.3%. Unless noted, calls follow the shape of the dose curve; as a rule, active = well fitted curve in the direction sought with a large enough effect; inconclusive = small, poorly fitted or top-dose-only effect, or another doubt; inactive = no such curve, though single readings can be large; an effect the other way counts as inactive or inconclusive. Potency is read from the fitted curve at half-maximal effect.

SMILES	FUS yeast rescue	TDP43 rescue	uPA generation	aSyn rescue	Abeta rescue	Chronic BCR inh
CC(=O)Nc1nc(COc2ccc3ccccc3c2)cs1	i	7.08µM*	3.0%	/	i	?
O=C(c1ccoc1)N1CCN(c2cc(-c3ccco3)nc3cc(-c4ccccc4)nn23)CC1	?	20µM*	/	-9.7%	i	/
COc1ccc(OC)c(/C=C/C(=O)c2ccc3c(c2)OCCO3)c1	i	11.2µM*	?	-10.7%	i	?
Fc1cccc(NC(=S)N2CCc3ccccc32)c1	i	14.1µM*	-4.3%	1.4%	?	8.6%
Cc1nc2c3cc(F)ccc3n(Cc3ccccc3F)c2s1	i	11.2µM*	-13.6%	-19.2%	i	?
Cc1cc(=O)oc2cc(O)ccc12	i	11.7%	7.2%	-7.8%	i	/
CCn1cc[n+](C)c1P(c1ccccc1)c1ccccc1	i	1.7%	?	-8.1%	i	0.0%
O=C(Nc1nc(-c2cccs2)c(-c2cccs2)s1)C1CCCC1	/	14.1µM*	6.7%	-5.2%	i	?
NC(=O)C1CCN(C2=C(NS(=O)(=O)c3ccccc3)C(=O)c3ccccc3C2=O)CC1	i	-21.1%	2.6%	-10.9%	i	?
CCC(C)c1ccc(NC(=O)C2CCCN(c3ncccn3)C2)cc1 (stereo unspecified)	i	12.6µM*	-15.6%	/	i	4.3%
COc1ccc(C(C)(O)c2nc(/C=C/c3ccccc3)cs2)cc1 (stereo unspecified)	i	35.5µM*	/	?	?	/
C=CCOc1ccc(CNn2nnnc2N)cc1	i	26.5%	2.4%	2.4%	i	-6.7%
COc1ccc(NC(=O)C2CCCN(c3ncccn3)C2)cc1 (stereo unspecified)	i	5.9%	-0.5%	-7.0%	i	2.8%
C[C@H](O)[C@@H]1CN2CCc3c([nH]c4ccc(-c5ccc6c(c5)OCO6)cc34)[C@@H]2C[C@@H]1N(C)C(=O)Nc1cc(Cl)cc(Cl)c1	?	?	/	-19.4%	i	/
COc1ccc(C=C2CS(=O)(=O)CC(=Cc3ccc(OC)cc3)C2=O)cc1	i	?	/	12.6µM*	i	/
O=C(Cc1cccs1)Nc1ccc(S(=O)(=O)Nc2ncccn2)cc1	10µM*	-0.5%	2.9%	-14.0%	i	-2.5%
CCOC(=O)c1sc(-c2ccccc2)cc1N	i	7.08µM*	-4.5%	15.6%	i	?
COc1ccc(/C=C/C(=O)OCC(=O)NCCCc2ccccc2)cc1OC	i	35.5µM*	-0.2%	1.5%	i	-0.9%
O=C(NCCc1csc(-c2ccc(Cl)cc2)n1)c1cccs1	i	17.8µM*	/	/	i	/
COc1cccc(C(=O)N=c2sc3cc(S(C)(=O)=O)ccc3n2C)c1	i	-29.7%	-2.1%	-2.2%	i	2.3%
O=S(=O)(Nc1ccc2c(c1)OCO2)c1cccc(Br)c1	/	12.6µM*	1.4%	9.5%	i	1.1%
COc1cccc(CNS(=O)(=O)/C=C/c2ccc3c(c2)OCO3)c1	i	15.8µM*	-4.9%	1.5%	i	-0.3%
O=C(NCc1cccnc1)/C(=C/c1ccccc1)NC(=O)c1ccccc1	i	13.0%	1.8%	0.2%	i	2.6%
O=C1CCC/C1=C/Nc1ccc2c(c1)OCO2	i	4.1%	-1.3%	/	i	?
CCOc1ccc(N(CC(=O)Nc2ccccc2OCC)S(=O)(=O)c2c(C)noc2C)cc1	?	18.6%	1.26µM*	6.9%	/	?
SMILES	FUS yeast rescue	TDP43 rescue	uPA generation	aSyn rescue	Abeta rescue	Chronic BCR inh
CC(C)c1cnc2c(c1SCC(=O)Nc1cccc([N+](=O)[O-])c1)c(=O)n(C)c(=O)n2C	i	11.2µM*	/	/	i	/
COc1ccccc1CN1C(=O)C(Cc2ccccc2)ON=C1c1ncccc1C (stereo unspecified)	i	12.2%	/	0.9%	i	/
CC1CCN(C(=O)C(C)OC(=O)CSc2ccc([N+](=O)[O-])cc2)CC1 (stereo unspecified)	i	35.5µM*	-12.1%	-10.3%	i	-0.4%
CS(=O)(=O)c1ccc(C(=O)OCC(=O)Nc2cccc(S(=O)(=O)N3CCCC3)c2)cc1	i	-0.6%	4.6%	4.8%	i	-1.3%
CCOC(=O)N1CCN(c2c(NCc3cccs3)c(=O)c2=O)CC1	i	8.6%	?	-3.4%	i	?
Nc1nc2ccc(S(=O)(=O)N3CCCCC3)cc2s1	i	?	0.7%	-4.5%	i	-1.0%
Cc1ccc(C(=O)N2CCN3C(=O)c4ccccc4C23c2ccccc2)cc1 (stereo unspecified)	i	1.9%[9.22 µM]	-1.7%	4.8%	i	?
CC(=O)Nc1cc(C(=O)NCc2ccccc2Cl)ccc1Sc1ccc(F)cc1	i	22.4µM*	/	/	i	?
CCn1c(C)c(C(C)=O)c(N2CCCCC2)nc1=S	i	14.0%	6.5%	-0.1%	i	?
O=[N+]([O-])c1cccc(-c2nn(-c3ccccc3)cc2CO)c1	i	12.6µM*	0.1%	5.2%	i	?
O=C(/C=C/c1ccc(O)c(O)c1)OC(Cc1ccc(O)c(O)c1)C(=O)O (stereo unspecified)	i	-4.0%	5.6%	1.6%	i	3.6%
CCC(=O)Nc1cccc(-c2cn3ccsc3n2)c1	i	12.3%	3.7%	2.0%	i	-1.6%
O=S(=O)(c1ccc2c(c1)OCCO2)N1CCN(c2ncnc3sccc23)CC1	i	22.0%	-11.7%	9.8%	i	-19.1%
COc1cccc2sc(N3CCN(C(=O)C4COc5ccccc5O4)CC3)nc12 (stereo unspecified)	i	?	-27.8%	20.3%	i	-0.3%
Cc1ccc(S(=O)(=O)n2c(=O)oc3ccccc32)cc1	i	8.91µM*	5.8%	11.2%	i	-0.6%
Cc1cc(=O)[nH]c(NNC(=O)c2ccc(Cl)cc2)n1	i	20.7%	/	6.8%	i	/
COc1cccc(N2CCN(C(=O)CN3CCSc4ccccc43)CC2)c1	i	14.1µM*	/	2.6%	?	/
O=C(c1cc(COc2ccc(F)cc2Cl)on1)N1CCN(c2cnccn2)CC1	/	31.6µM*	-15.2%	0.9%	i	3.5%
CC(=O)OCc1c(-c2ccccc2)c2cc([N+](=O)[O-])ccc2n1C	i	-3.0%	-5.8%	0.8%	i	-0.8%
O=C(c1ccc(Cl)cc1)N1CCC(C(=O)N2CCCc3ccccc32)CC1	/	14.1µM*	-1.5%	-1.6%	i	4.9%

Assay outcomes (PubChem)
